# Results: PubChem BioAssay (EPA / NIEHS)
# Results filed as inconclusive are left out. The source made the active and inactive calls. How the source made its calls, unless noted: active means hit-call score of the fitted dose curve at least 0.9, where 1 is the maximum; inconclusive means response in the unintended direction; inactive means score below 0.9.
# Assays:
# [1] = system: guinea pig Dopamine Transporter (DAT), gene 100714898; experiment: NVS_TR_gDAT: NovaScreen (NVS) Transporter Assay for guinea pig Dopamine Transporter (DAT) (AID 2283369);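 further: active compounds lower bound radioligand signal relative to DMSO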
# Outline: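 Cell-free striatal membrane prep (guinea pig), 2 h exposure, filtration + scintillation readout of radioligand binding. Single-point 25 uM duplicate; actives rerun singleton, top conc 50 uM.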
# [2] = biological target: human Norepinephrine Transporter (NET), SLC6A2 (gene 6530) (UniProt P23975); experiment: NVS_TR_hNET: NovaScreen (NVS) Transporter Assay for human Norepinephrine Transporter (NET) (AID 2283377);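 further: cell-free membrane protein extracted from CHO cells expressing human NET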;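 on AC50: displacement of radioligand from human NET seen as loss of scintillation signal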
# Outline: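 Scintillation counts of filter-retained radioligand served as the readout, taken 1 h post-dosing in a cell-free CHO-derived system. Test chemicals ran first at 25 uM in duplicate; confirmed hits were retested across concentrations.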
# [3] = biological target: human Dopamine Transporter (DAT), SLC6A3 (gene 6531) (UniProt Q01959); experiment: NVS_TR_hDAT: NovaScreen (NVS) Transporter Assay for human Dopamine Transporter (DAT) (AID 2283374);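 further: activity means loss of bound radioligand signal relative to DMSO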
# Outline: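 Test chemicals were first screened in duplicate at 25 uM, with actives retested as concentration series. Displacement of a specific radioligand from cell-free human dopamine transporter was measured after 1 h by filtration and scintillation counting.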
# [4] = biological target: Estrogen receptor (Homo sapiens) (UniProt P03372); experiment: OT_ERa_GFPERaERE_0480: Odyssey Thera (OT) 8-hour HeLa Transcription Induction Assay for Estrogen Receptor (AID 2283381; active means hit-call score of the fitted dose curve at least 0.9, where 1 is the maximum; inactive means score below 0.9)
# Outline: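 Fluorescent reporter signal, imaged by microscopy and scored with image-analysis algorithms, was taken 8 h after chemical dosing of HeLa cells; activity was fitted upward relative to DMSO.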
# [5] = biological target: Estrogen receptor (Homo sapiens) (UniProt P03372); experiment: OT_ERa_GFPERaERE_0120: Odyssey Thera (OT) 2-hour HeLa Transcription Induction Assay for Estrogen Receptor (AID 2283382)
# Outline: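 HeLa, 384-well, 2 h chemical exposure; GFP reporter induction (ERE), fluorescence microscopy; high content image analysis; positive fitting direction vs DMSO.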
# [6] = biological target: Retinoic acid receptor RXR-alpha (Homo sapiens) (UniProt P19793); experiment: OT_NURR1_NURR1RXRa_0480: Odyssey Thera (OT) 8-hour HEK293T Protein Complementation Assay for Nurr1/retinoid X receptor (RXR) (AID 2283385)
# Outline: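 8 h compound exposure, HEK293T; Nurr1/RXRα fragment complementation; fluorescence intensity; positive fitting direction vs DMSO baseline.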
# [7] = biological target: Retinoic acid receptor RXR-alpha (Homo sapiens) (UniProt P19793); experiment: OT_NURR1_NURR1RXRa_1440: Odyssey Thera (OT) 24-hour HEK293T Protein Complementation Assay for Nurr1/retinoid X receptor (RXR) (AID 2283386)
# Outline: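 Interaction of Nurr1 with RXRα brings fused reporter fragments together in human HEK293T cells, restoring a functional reporter. Fluorescence intensity is measured 24 h after chemical treatment, and values are analysed in the positive direction against DMSO.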
# [8] = biological target: Peroxisome proliferator-activated receptor gamma (Homo sapiens) (UniProt P37231); experiment: OT_PPARg_PPARgSRC1_1440: Odyssey Thera (OT) 24-hour Protein-Complementation Assay for Peroxisome Proliferator-activated Receptor Gamma/ SRC-1 Co-activator (AID 2283388)
# Outline: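 Readout: nuclear-to-cytoplasmic 488 nm fluorescence ratio, ≥350 cells per image, 8 images per well, after 24 h compound exposure of HEK293T expressing PPARg/SRC-1 split-YFP fusions. Activity fitted in positive direction against DMSO.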
# [9] = biological target: Agonist Androgen Response Element (ARE), AR (gene 367) (UniProt P10275); experiment: OT_AR_ARELUC_AG_1440: Odyssey Thera (OT) 24-hour CHO-K1 Luciferase Assay for Agonist Androgen Response Element (ARE) (AID 2283379)
# Outline: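 Agonist mode, 24 h exposure in CHO-K1 ARE-luciferase cells; values reflect luminescence induction over vehicle.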
# [10] = biological target: Estrogen receptor beta (Homo sapiens) (UniProt Q92731); experiment: OT_ER_ERbERb_1440: Odyssey Thera (OT) 24-hour HEK293T Protein-Complementation Assay for Estrogen Receptor-beta/-beta Homodimer (AID 2283380);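 further: fluorescence gain from ER beta LBD homodimer complementation read by laser scanning cytometry; scored as signal increase over DMSO baseline for both agonists and antagonists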
# Outline: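 Fluorescence increase, nuclear for agonists or whole-cell for antagonists, relative to DMSO vehicle, quantified by laser scanning cytometer after fixation and Draq5 staining. Readout from 24 h treatment of HEK293T cells carrying complementation-paired ER beta LBD (aa 310-547).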
# [11] = CEETOX_H295R_11DCORT: CeeTox H295R High-throughput Steroidogenesis Assay for 11-Deoxycortisol (11DCORT) (AID 2283432; active means hit-call score of the fitted dose curve at least 0.9, where 1 is the maximum; inactive means score below 0.9;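 on AC50: human adrenal H295R cells prestimulated with 10 µM forskolin for 48 h; 11-deoxycortisol secreted into the medium measured by LC-MS/MS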); conditions: actives raise or lower the signal
# Outline: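 H295R cells prestimulated 48 h with 10 uM forskolin, then exposed 48 h to chemical in 0.1% DMSO. 11-Deoxycortisol in medium quantified by HPLC-MS/MS after MTBE extraction; bidirectional fit versus DMSO. MTT viability read in same wells.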
# [12] = CEETOX_H295R_OHPREG: CeeTox H295R High-throughput Steroidogenesis Assay for OH-Pregnenolone (OHPREG) (AID 2283434; active means hit-call score of the fitted dose curve at least 0.9, where 1 is the maximum; inactive means score below 0.9); conditions: actives raise or lower the signal
# Outline: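 Hormone levels in spent medium were measured by tandem mass spectrometry following liquid-liquid extraction. Cells (H295R) had been forskolin-stimulated (10 uM, 48 h) before a 48 h chemical exposure at 0.1% DMSO, with activity fitted in both directions against DMSO.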
# [13] = CEETOX_H295R_ANDR: CeeTox H295R High-throughput Steroidogenesis Assay for Androstenedione (ANDR) (AID 2283436; active means hit-call score of the fitted dose curve at least 0.9, where 1 is the maximum; inactive means score below 0.9;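 further: human H295R adrenal cells exposed for 48 h with androstenedione measured in medium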); conditions: actives raise or lower the signal
# Outline: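 Read-out is androstenedione secreted into medium, measured by tandem mass spectrometry after liquid-liquid extraction. Cells were H295R, dosed for 48 h per modified OECD 456; activity fitted in both directions relative to DMSO.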
# [14] = CEETOX_H295R_CORTIC: CeeTox H295R High-throughput Steroidogenesis Assay for Corticosterone (CORTIC) (AID 2283437; active means hit-call score of the fitted dose curve at least 0.9, where 1 is the maximum; inactive means score below 0.9;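 further: corticosterone secreted into medium quantified by mass spectrometry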;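 on AC50: human H295R adrenal cells prestimulated with forskolin before chemical exposure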); conditions: actives raise or lower the signal
# Outline: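 Corticosterone secreted into medium is measured by reverse-phase HPLC with tandem MS following liquid-liquid extraction. Cells are forskolin-stimulated (10 uM, 48 h) before 48 h test exposure; activity fitted in both directions against DMSO.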
# [15] = CEETOX_H295R_CORTISOL: CeeTox H295R High-throughput Steroidogenesis Assay for Cortisol (AID 2283438; active means hit-call score of the fitted dose curve at least 0.9, where 1 is the maximum; inactive means score below 0.9;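 further: cortisol secreted into medium quantified by LC-MS/MS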); conditions: actives raise or lower the signal
# Outline: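 Forskolin 10 uM 48 h prestim → test cmpd in DMSO (0.1% final) 48 h → medium MTBE-extracted → LC-MS/MS cortisol vs 7-pt std curve. Gain/loss of signal fitted vs DMSO. MTT viability in same wells.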
# [16] = biological target: Bile acid receptor (Homo sapiens) (UniProt Q96RI1); experiment: OT_FXR_FXRSRC1_0480: Odyssey Thera (OT) 8-hour HEK293T Protein-Complementation Assay for Farnesoid X receptor/SRC-1 Co-activator (AID 2283383)
# Outline: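 Human kidney HEK293T cells carried FXR/SRC-1 fragment-complementation constructs. Compounds were added and incubated 8 h. Reporter reassembly upon receptor–co-activator interaction was then quantified by fluorescence, with curves fitted in the positive direction relative to DMSO.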
# [17] = biological target: Bile acid receptor (Homo sapiens) (UniProt Q96RI1); experiment: OT_FXR_FXRSRC1_1440: Odyssey Thera (OT) 24-hour HEK293T Protein-Complementation Assay for Farnesoid X receptor/SRC-1 Co-activator (AID 2283384)
# Outline: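 Compounds are applied to human kidney HEK293T cells expressing bait and prey fused to reporter protein fragments; after 24 h, reconstituted reporter fluorescence is measured. Activity is fitted as signal gain over DMSO.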
# [18] = biological target: mouse Estrogen Receptor alpha (Era), Esr1 (gene 13982) (UniProt P19785); experiment: NVS_NR_mERa: NovaScreen (NVS) Nuclear Receptor Binding Assay for mouse Estrogen Receptor alpha (Era) (AID 2283378);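 further: hit means loss of bound radioligand signal relative to DMSO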
# Outline: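 Filter scintillation counts of bound radioligand, measured 18 h post-dose, gave the readout; decreased signal relative to DMSO controls indicated displacement from mouse Era. Primary screen ran in duplicate at 25 uM; active chemicals were retested across concentrations.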
# [19] = biological target: Peroxisome proliferator-activated receptor gamma (Homo sapiens) (UniProt P37231); experiment: OT_PPARg_PPARgSRC1_0480: Odyssey Thera (OT) 8-hour Protein-Complementation Assay for Peroxisome Proliferator-activated Receptor Gamma / SRC-1 Co-activator (AID 2283387);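 further: nuclear to cytoplasmic split Venus YFP fluorescence ratio reporting PPARg SRC-1 interaction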
# Outline: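 HEK293T transiently transfected with PPARg and SRC-1 fused to Venus YFP fragments, compounds 8 h at 37C. Fixed, Draq5-stained cells imaged; nuclear/cytoplasmic 488 nm fluorescence ratio over at least 350 cells per image; gain fitted versus DMSO.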
# [20] = biological target: rat Serotonin Transporter (SERT), Slc6a4 (gene 25553) (UniProt P31652); experiment: NVS_TR_rSERT: NovaScreen (NVS) Transporter Assay for rat Serotonin Transporter (SERT) (AID 2283375)
# Outline: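 Radioligand displacement, filter scintillation readout; rat forebrain membrane prep, 1 h post-dose. Single-conc 25 uM duplicate screen, then concentration-response on actives. Loss of signal vs DMSO baseline.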
# Bile acid receptor (Homo sapiens), sequence (Q96RI1 whole entry, looked up, the tested form may be a part): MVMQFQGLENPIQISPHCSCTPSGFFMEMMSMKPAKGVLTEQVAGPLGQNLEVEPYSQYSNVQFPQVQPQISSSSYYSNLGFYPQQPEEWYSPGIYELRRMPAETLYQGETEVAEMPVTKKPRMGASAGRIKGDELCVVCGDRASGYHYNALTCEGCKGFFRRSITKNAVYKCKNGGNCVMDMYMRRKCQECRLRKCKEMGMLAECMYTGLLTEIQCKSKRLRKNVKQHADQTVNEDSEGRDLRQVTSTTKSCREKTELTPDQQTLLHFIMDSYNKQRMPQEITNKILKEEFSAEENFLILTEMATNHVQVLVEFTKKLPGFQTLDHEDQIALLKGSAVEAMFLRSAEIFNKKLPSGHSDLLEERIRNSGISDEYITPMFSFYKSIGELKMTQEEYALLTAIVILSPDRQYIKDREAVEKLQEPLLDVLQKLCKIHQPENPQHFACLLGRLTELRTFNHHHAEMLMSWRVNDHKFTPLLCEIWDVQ
# human Dopamine Transporter (DAT), SLC6A3 (gene 6531), sequence (Q01959 whole entry, looked up): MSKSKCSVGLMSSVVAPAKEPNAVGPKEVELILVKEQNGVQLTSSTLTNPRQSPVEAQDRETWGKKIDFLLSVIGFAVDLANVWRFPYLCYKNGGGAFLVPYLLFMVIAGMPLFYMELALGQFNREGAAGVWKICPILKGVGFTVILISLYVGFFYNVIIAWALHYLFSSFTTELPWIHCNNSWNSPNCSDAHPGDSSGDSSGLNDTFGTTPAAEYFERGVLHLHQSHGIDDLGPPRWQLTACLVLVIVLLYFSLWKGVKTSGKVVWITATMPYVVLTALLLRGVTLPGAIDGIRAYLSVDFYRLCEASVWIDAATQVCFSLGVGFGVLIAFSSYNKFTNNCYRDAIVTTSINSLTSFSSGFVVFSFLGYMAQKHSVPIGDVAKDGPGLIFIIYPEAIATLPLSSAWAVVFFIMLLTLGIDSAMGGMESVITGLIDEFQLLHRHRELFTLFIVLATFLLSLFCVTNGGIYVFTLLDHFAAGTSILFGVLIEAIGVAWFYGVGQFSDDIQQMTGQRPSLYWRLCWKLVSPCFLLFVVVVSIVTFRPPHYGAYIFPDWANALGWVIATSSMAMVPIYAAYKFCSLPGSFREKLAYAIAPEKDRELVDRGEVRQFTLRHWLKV
# Peroxisome proliferator-activated receptor gamma (Homo sapiens), sequence (P37231 whole entry, looked up, the tested form may be a part): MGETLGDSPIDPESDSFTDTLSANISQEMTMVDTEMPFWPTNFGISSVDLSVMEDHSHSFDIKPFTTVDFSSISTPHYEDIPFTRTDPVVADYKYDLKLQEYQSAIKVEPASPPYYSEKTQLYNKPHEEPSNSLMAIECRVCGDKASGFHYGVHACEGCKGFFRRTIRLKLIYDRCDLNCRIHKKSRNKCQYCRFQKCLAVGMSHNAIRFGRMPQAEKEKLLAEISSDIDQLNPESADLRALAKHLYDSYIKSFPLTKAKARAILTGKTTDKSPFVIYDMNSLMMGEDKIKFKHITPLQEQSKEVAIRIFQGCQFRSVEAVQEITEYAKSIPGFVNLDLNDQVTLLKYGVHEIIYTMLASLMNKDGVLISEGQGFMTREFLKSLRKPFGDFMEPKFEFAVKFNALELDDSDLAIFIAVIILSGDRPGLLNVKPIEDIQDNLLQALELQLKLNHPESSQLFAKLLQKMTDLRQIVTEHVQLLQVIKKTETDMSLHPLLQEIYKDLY
# human Norepinephrine Transporter (NET), SLC6A2 (gene 6530), sequence (P23975 whole entry, looked up): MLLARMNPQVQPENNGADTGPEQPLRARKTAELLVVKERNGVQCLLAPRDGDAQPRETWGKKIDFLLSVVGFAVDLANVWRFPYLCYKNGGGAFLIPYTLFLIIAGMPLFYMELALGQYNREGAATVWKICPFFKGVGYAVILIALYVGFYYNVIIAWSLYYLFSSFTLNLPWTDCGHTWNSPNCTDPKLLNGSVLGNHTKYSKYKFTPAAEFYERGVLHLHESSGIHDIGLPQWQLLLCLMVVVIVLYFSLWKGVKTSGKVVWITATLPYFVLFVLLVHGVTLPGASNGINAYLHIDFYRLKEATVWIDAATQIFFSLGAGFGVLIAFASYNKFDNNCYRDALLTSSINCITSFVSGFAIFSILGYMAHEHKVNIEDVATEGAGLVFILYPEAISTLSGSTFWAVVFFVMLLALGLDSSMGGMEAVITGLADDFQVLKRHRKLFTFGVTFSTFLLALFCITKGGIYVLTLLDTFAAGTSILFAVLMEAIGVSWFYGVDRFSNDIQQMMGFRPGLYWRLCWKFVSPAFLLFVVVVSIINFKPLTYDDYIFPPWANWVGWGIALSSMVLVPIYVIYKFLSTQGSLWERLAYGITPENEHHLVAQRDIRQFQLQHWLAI
# Estrogen receptor (Homo sapiens), sequence (P03372 whole entry, looked up): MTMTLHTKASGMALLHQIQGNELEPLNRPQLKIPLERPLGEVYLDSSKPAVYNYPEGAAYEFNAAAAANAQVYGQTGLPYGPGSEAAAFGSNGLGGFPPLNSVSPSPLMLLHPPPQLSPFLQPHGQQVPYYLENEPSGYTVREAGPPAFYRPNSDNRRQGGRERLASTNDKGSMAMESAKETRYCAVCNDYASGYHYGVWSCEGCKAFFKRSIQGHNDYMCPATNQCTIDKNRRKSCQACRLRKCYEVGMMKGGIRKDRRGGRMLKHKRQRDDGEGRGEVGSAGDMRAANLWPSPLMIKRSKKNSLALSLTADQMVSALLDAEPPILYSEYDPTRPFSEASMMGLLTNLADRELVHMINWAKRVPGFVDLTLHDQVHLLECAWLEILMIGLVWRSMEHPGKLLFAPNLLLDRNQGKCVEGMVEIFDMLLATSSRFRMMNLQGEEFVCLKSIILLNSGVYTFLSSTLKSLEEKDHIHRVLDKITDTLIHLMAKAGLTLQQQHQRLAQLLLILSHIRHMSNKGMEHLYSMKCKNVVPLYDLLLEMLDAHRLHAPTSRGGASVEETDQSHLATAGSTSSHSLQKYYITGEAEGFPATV
# Agonist Androgen Response Element (ARE), AR (gene 367), sequence (P10275 whole entry, looked up): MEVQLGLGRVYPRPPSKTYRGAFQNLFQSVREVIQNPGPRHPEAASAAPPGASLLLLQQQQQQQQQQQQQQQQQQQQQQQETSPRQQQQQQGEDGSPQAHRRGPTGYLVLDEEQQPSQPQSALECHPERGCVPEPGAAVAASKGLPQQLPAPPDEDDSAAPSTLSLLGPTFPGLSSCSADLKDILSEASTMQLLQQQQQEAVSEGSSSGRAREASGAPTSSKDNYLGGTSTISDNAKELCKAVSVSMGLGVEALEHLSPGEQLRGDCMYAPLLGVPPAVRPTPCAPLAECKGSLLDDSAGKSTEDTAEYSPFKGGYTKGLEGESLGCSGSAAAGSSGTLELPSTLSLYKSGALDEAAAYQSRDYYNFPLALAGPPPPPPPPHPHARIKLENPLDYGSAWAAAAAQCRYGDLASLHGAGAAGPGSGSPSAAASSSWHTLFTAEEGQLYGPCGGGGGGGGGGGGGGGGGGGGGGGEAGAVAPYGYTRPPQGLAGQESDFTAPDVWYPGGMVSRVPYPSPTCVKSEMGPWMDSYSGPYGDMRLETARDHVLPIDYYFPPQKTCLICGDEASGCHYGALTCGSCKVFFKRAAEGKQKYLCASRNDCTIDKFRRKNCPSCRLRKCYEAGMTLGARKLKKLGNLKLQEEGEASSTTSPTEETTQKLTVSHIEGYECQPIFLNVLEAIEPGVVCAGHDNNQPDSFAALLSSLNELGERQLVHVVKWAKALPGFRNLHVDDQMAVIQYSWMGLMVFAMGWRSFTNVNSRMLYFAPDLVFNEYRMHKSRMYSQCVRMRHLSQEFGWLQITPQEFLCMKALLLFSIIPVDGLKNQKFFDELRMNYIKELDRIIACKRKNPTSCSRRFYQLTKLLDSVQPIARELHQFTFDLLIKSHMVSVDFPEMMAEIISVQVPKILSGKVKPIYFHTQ
# Estrogen receptor beta (Homo sapiens), sequence (Q92731 whole entry, looked up, the tested form may be a part): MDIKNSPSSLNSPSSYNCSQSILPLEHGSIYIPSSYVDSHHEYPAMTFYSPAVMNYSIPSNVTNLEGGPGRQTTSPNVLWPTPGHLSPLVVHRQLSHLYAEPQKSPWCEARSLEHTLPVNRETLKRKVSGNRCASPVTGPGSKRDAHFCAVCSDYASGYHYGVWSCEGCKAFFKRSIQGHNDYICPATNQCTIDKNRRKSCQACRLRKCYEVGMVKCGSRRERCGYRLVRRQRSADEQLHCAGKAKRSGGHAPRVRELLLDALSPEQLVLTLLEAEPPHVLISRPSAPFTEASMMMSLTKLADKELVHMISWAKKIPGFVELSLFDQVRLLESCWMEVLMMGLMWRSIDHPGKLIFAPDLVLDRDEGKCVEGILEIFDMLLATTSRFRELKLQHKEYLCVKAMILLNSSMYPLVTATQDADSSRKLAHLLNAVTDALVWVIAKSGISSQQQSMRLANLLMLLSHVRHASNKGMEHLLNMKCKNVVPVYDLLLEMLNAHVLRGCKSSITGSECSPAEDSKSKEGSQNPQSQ
# Retinoic acid receptor RXR-alpha (Homo sapiens), sequence (P19793 whole entry, looked up, the tested form may be a part): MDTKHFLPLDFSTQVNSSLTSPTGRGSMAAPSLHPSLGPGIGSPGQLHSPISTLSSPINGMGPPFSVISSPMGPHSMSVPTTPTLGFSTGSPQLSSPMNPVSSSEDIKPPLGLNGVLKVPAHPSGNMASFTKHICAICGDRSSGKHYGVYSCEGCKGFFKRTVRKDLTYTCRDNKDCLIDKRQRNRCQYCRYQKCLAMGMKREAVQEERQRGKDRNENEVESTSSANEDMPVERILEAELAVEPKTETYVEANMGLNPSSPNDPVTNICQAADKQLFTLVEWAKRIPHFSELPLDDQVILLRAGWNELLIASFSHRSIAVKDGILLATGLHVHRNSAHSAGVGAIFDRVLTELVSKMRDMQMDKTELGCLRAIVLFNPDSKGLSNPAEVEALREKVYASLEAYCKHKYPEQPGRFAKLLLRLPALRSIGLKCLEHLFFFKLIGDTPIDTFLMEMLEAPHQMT
compound,measurement,setting,value
CCN(CCC#N)c1ccc(N=Nc2ccc([N+](=O)[O-])cc2)cc1,outcome,[1],inactive
same,outcome,[2],inactive
CS(=O)(=O)OCCCCOS(C)(=O)=O,AC50,[3],25 µM (active)
same,outcome,[2],inactive
same,outcome,[4],inactive
same,outcome,[5],inactive
same,outcome,[6],inactive
same,outcome,[7],inactive
same,outcome,[8],inactive
COc1ccc(OC)c(N=Nc2c(O)ccc3ccccc23)c1,AC50,[2],17.4 µM (active)
CCc1cc(Cc2cc(CC)cc(C(C)(C)C)c2O)c(O)c(C(C)(C)C)c1,outcome,[9],inactive
same,outcome,[10],inactive
same,outcome,[8],inactive
BrCc1cccc(Oc2ccccc2)c1,outcome,[9],inactive
same,AC50,[10],56.3 µM (active)
same,outcome,[6],inactive
same,outcome,[7],inactive
same,outcome,[8],inactive
same,outcome,[11],inactive
same,outcome,[12],inactive
same,AC50,[13],38.2 µM (active)
same,AC50,[14],32.7 µM (active)
same,outcome,[15],inactive
CC=Cc1ccc(OC)c(OC)c1,outcome,[2],inactive
CC1CCC(C(C)C)C(O)C1 (stereo not given),outcome,[9],inactive
same,outcome,[10],inactive
same,outcome,[16],inactive
same,outcome,[17],inactive
same,outcome,[7],inactive
same,outcome,[8],inactive
CCCCCCCCCCCC(=O)OCC(O)CO (stereo not given),AC50,[18],6.68 µM (active)
same,outcome,[10],inactive
same,outcome,[4],inactive
same,outcome,[5],inactive
same,outcome,[6],inactive
same,outcome,[7],inactive
same,outcome,[8],inactive
CN(c1nccc(=O)[nH]1)C1CCN(c2nc3ccccc3n2Cc2ccc(F)cc2)CC1,AC50,[1],1.76 µM (active)
same,AC50,[3],11.5 µM (active)
same,outcome,[2],inactive
OCc1cccc(Oc2ccccc2)c1,outcome,[9],inactive
same,AC50,[10],59.1 µM (active)
same,outcome,[16],inactive
same,outcome,[17],inactive
same,outcome,[6],inactive
same,outcome,[19],inactive
same,outcome,[8],inactive
same,outcome,[12],inactive
same,AC50,[13],50 µM (active)
ClC(c1ccccc1)(c1ccccc1)c1ccccc1,outcome,[1],inactive
same,outcome,[3],inactive
Nc1ccc(N)c2c1C(=O)c1ccccc1C2=O,AC50,[9],1.71 µM (active)
same,outcome,[10],inactive
same,outcome,[17],inactive
same,outcome,[8],inactive
same,AC50,[11],7.09 µM (active)
same,outcome,[12],inactive
same,outcome,[13],inactive
same,outcome,[14],inactive
same,outcome,[15],inactive
CC(C)(C)CC(C)(C)c1ccc(OCCOCC[N+](C)(C)Cc2ccccc2)cc1,AC50,[1],1.75 µM (active)
same,outcome,[11],inactive
same,outcome,[12],inactive
same,outcome,[14],inactive
same,outcome,[15],inactive
COc1cc(Cl)c(OC)cc1N,AC50,[2],25 µM (active)
Nc1ccc(Cl)c([N+](=O)[O-])c1,outcome,[2],inactive
C[C@@H]1CCN(C(=O)[C@H](CCCN=C(N)N)NS(=O)(=O)c2cccc3c2NC[C@H](C)C3)[C@@H](C(=O)O)C1,outcome,[2],inactive
CC(=O)O[C@H]1C[C@@H]2CC[C@@]1(C)C2(C)C,AC50,[9],31.8 µM (active)
same,outcome,[10],inactive
same,outcome,[16],inactive
same,outcome,[6],inactive
same,outcome,[19],inactive
same,outcome,[8],inactive
COc1ccc(CCN2CCC(Nc3nc4ccccc4n3Cc3ccc(F)cc3)CC2)cc1,AC50,[1],4.41 µM (active)
same,AC50,[3],3.89 µM (active)
same,AC50,[20],2.26 µM (active)
same,AC50,[2],2.52 µM (active)
same,AC50,[11],1.49 µM (active)
same,AC50,[12],0.698 µM (active)
same,AC50,[14],1.48 µM (active)
same,AC50,[15],1.56 µM (active)
CCCCCCCCCCCCCCCC(=O)OC/C=C(C)/C=C/C=C(C)/C=C/C1=C(C)CCCC1(C)C,outcome,[2],inactive
CN(C)C(=S)SC(=S)N(C)C,AC50,[1],6.19 µM (active)
NC(=S)NNC(N)=S,outcome,[2],inactive
